# Measurements reported in paper PMC4336329 (PLoS ONE, 2015).
# The campaign covered roughly 310,000 compounds. About 14,000 (4.5%) showed an effect of 50% or more. Effects have a minus sign here. For the sample, strong results were picked, then their nearest neighbours and some compounds at random.
# Molecular target: human ether-à-go-go-related gene (hERG) potassium channel (human, UniProt Q12809)
# Test: primary screen, population patch clamp on CHO cells stably expressing hERG; higher = less effect of the substance
# 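Further: peak tail current of the secondary pulse compared with the same well before compound.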
# human ether-à-go-go-related gene (hERG) potassium channel, sequence (Q12809 whole entry, looked up): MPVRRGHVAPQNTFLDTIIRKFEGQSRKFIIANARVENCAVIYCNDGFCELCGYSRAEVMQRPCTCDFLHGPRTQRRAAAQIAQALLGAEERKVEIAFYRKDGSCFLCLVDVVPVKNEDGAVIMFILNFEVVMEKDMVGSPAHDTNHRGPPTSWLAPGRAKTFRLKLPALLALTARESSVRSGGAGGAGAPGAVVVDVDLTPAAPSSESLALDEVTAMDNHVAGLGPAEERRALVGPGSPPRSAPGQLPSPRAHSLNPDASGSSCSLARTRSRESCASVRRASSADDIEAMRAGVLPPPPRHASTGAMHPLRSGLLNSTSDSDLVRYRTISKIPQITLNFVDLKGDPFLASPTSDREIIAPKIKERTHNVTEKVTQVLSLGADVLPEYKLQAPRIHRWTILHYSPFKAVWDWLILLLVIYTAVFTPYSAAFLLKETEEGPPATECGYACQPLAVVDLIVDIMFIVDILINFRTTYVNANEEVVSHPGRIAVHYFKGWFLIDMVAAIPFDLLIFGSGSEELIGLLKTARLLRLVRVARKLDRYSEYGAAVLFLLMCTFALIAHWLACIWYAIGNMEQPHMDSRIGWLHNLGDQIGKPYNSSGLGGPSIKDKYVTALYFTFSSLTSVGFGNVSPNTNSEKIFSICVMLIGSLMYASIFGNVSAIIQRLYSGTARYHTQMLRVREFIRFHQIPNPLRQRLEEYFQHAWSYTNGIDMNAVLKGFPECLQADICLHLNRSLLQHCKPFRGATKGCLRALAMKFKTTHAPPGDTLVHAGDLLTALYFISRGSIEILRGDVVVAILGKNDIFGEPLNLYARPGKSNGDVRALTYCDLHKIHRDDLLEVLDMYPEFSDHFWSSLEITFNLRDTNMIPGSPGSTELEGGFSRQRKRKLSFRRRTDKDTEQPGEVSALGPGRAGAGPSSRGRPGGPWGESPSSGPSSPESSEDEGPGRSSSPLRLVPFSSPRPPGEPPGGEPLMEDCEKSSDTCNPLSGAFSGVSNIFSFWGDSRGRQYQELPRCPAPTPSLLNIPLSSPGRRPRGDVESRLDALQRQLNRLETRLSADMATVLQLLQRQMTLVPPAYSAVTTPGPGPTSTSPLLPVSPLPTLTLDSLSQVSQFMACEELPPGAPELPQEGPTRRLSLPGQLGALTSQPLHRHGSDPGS
row,Structure (SMILES),"hERG current change (%, negative = inhibition) at 10uM"
1,COC(=O)c1cccc(NC(=O)c2ccc3c(c2)C(=O)N(CC2CCCO2)C3=O)c1 (stereo not shown),-24.3%
2,COc1cccc(NC(=O)N(CCCN2CCOCC2)C(C)c2cc3ccccc3o2)c1 (stereo not shown),-62.5%
3,CCCc1cc(=O)[nH]c(SCC(=O)Nc2nonc2N)n1,-5.4%
4,CN1CCN(c2nc(-c3ccc(Cl)cc3Cl)nc3ccccc23)CC1,-73.9%
5,O=C(Cc1ccccc1)Nc1ccccc1N1CCN(c2ccccc2)CC1,11.9%
6,O=C(C(=O)N1CCOCC1)c1c[nH]c2ccccc12,18.3%
7,Cc1ccc(N=C(NO)c2nonc2N)cc1,10.1%
8,CCOC(=O)c1c(C)[nH]c(C)c1S(=O)(=O)NCC1CCN(Cc2cccc(Cl)c2)CC1,-20.5%
9,CC(C)=C1C2CCC1C1C(=O)N(c3nc(-c4ccccc4)c(C)s3)C(=O)C21 (stereo not shown),-2.93%
10,CCC1Sc2ccc(S(=O)(=O)CCC(=O)NC3CCCCCC3)cc2NC1=O (stereo not shown),16.1%
11,O=C(C1CCCN(CCCc2ccccc2)C1)N1CCCCCC1.O=C(O)C(=O)O (stereo not shown),-46.2%
12,CCn1c(O)c(/C=N/NC(=O)c2ccccc2)c(=O)n(CC)c1=S,13.6%
13,CN(N=Nc1ccc([N+](=O)[O-])cc1)c1ccccc1,15%
14,CN(C)CCSCc1nnc2n1-c1ccc(Cl)cc1C(c1ccccc1Cl)=NC2.c1ccccc1,-73.7%
15,O=C1C=C(N2CCN(C(=O)c3ccccc3)CC2)C2(CCCCC2)O1,-10.3%
16,CCOC(=O)c1sc2c(c1C)c(=O)n(Cc1ccccc1)c(=O)n2CCN(C)C,-58.9%
17,CCCCC(=O)Nc1ccc(C(=O)N2CCN(C)CC2)cc1,6.41%
18,COc1ccc(/C=C/CN2CCN(CC(C)C)C(CCO)C2)cc1 (stereo not shown),-52.2%
19,COc1ccc(OCC(O)CNC(=O)c2ccc(OC)cc2)cc1 (stereo not shown),14.9%
20,COc1ccc(S(=O)(=O)NCc2ccc(C(=O)N(C)Cc3ccco3)cc2)cc1,-19.1%
21,FC(F)(F)c1cnc(Oc2ccccc2-c2nnc(-c3ccc(Cl)cc3)o2)c(Cl)c1,-1.52%
22,Cl.NC(=NCc1ccccc1)NC(=O)c1nc(Cl)c(N)nc1N,-54.2%
23,COc1ccc2c(c1)c(C(=O)N1CCN(C)CC1)c(C)n2-c1ccccc1,-44%

row,Structure (SMILES),"hERG current change (%, negative = inhibition) at 10uM"
1,CCc1cc(CNC(=O)CC2C(=O)NCCN2Cc2ccccc2C(F)(F)F)on1 (stereo not shown),10%
2,O=C(NCCc1cccs1)C1CCC(=O)N(CCc2cccc(F)c2)C1 (stereo not shown),-26.1%
3,CCCn1cc(CN2CCCC(CNC(=O)c3ccc(F)cc3)C2)c(C)n1 (stereo not shown),-25.5%
4,CC1(C(=O)NC2CCCCC2)CCC(=O)N1Cc1cccs1 (stereo not shown),-0.227%
5,CCn1cc(S(=O)(=O)N2CCN(c3ccc(Cl)cc3)CC2)cn1,7.96%
6,CCOc1ccc(C(=O)NC2CC(=O)N(c3ccc4c(c3)OCCO4)C2)cc1 (stereo not shown),-10.1%
7,CSCC(=O)N1CCC(n2nccc2NC(=O)CCc2ccccc2)CC1,12.1%
8,N#Cc1ccc(Cn2c(-c3ccc(F)cc3)noc2=O)cc1,-17.8%
9,CC(C)[C@H](NC(=O)c1ccco1)C(=O)NCc1ccccc1,25.1%
10,O=C(NC(=S)Nc1cc(C(F)(F)F)ccc1N1CCOCC1)c1ccco1,3.6%
11,COc1ccc(/C=C(\C#N)C(=O)OCC(=O)NCc2ccccc2Cl)cc1,6.86%
12,CCc1c(C)c2cc(Cl)c(O)c(CN(CC)CC)c2oc1=O,0.288%
13,CC1=C(C(=O)OCC2CCCCC2)C(c2ccc(O)cc2)NC(=O)N1 (stereo not shown),12.7%
14,Cc1ccc(N(C(=O)c2ccc(S(=O)(=O)N3CCOCC3)cc2)C2C=CS(=O)(=O)C2)cc1 (stereo not shown),3.58%
15,CCOC(=O)C1CCN(C(=O)c2cc3c(OC)c(OC)c(OC)cc3[nH]2)CC1,15.5%
16,CCCC(c1nnnn1CC(=O)OCC)N(Cc1cc2c(C)cc(C)cc2[nH]c1=O)C1CCCC1 (stereo not shown),22.1%
17,O=S(=O)(Nc1nc2c(s1)CCCC2)c1ccc(F)cc1,-21.1%
18,Cc1ccc(NCCC(=O)c2ccc(Br)cc2)cc1,0.444%
19,CCn1c(CNc2ccc(F)cc2)nnc1SCCN1CCCCC1,-12.1%
20,Cc1c(NC(=O)C2(C)CCCCC2)c(=O)n(-c2ccccc2)n1C,6.22%
21,COc1cc(NC2c3ncccc3C(=O)N2Cc2ccco2)cc(OC)c1 (stereo not shown),-0.0378%
22,CCOc1ccc(OCc2cccc(C(=O)Nc3ccc(CN4CCCCC4)cc3)c2)cc1,-63.2%
23,COc1ccc(S(=O)(=O)N2CCCOC2CNC(=O)C(=O)NC2CCCC2)cc1 (stereo not shown),4.51%
